{"source": "PubChem BioAssay AID493192", "about": "(National Center for Advancing Translational Sciences (NCATS), 2011)", "note": "Records with an inconclusive call do not appear. Unmarked numbers belong to inactive results. Calls of active or inactive are those of the source. Calls come from the whole dose curve; as a rule, active = well fitted activation curve with a large enough effect; inconclusive = small, poorly fitted or top-dose-only effect; inactive = no such curve, though single readings can be large or run the other way. Potency is the fitted concentration of half-maximal effect.", "data": [{"test": "qHTS Assay for Identifying a Potential Treatment of Ataxia-Telangiectasia: Hit Validation;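 note: phospho-KAP1 level by AlphaLISA as a proxy for ATM-like kinase activity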; for activity change, positive = activation: 0% is about no effect", "conditions": "Ataxia-telangiectasia cell-based hit validation qHTS, in ATM-null A-T patient fibroblasts; series mostly up to 76.9 µM; activity change, positive = activation: at the top concentration", "summary_of_the_method": "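hTERT-immortalized A-T patient fibroblasts (F2112) were dosed at up to 76.7 uM final for 60 min at 37C. After a further 30 min incubation, cells were lysed, and phospho-KAP1 was detected by AlphaLISA after 6 hr at 25C.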", "units": {"activity change, positive = activation": "%"}, "values": [{"compound": "COc1ccc(CCNC2=NCCS2)cc1OC", "activity change, positive = activation": -5.56}, {"compound": "O=C1CN(C(=O)NCC(=O)N[C@H](C(=O)O)c2ccccc2)c2ccccc2N1", "activity change, positive = activation": -3.5}, {"compound": "CN1C[C@@H]2C(c3ccccc3)C3(c4ccccc4)CC2(C3)[C@H]1c1ccccc1", "note": "(some centres not stated)", "Potency": "18.4 µM (active)"}, {"compound": "COc1ccc(C2(C)CC(C)(C)Nc3ccccc32)cc1", "note": "(configuration not stated)", "activity change, positive = activation": -2.08}, {"compound": "COc1cc(/C=C2\\CCOC2=O)cc(OC)c1OC", "activity change, positive = activation": -2.08}, {"compound": "Cc1ccc(NC(=O)Nc2cccnc2)cc1NC(=O)Nc1cccnc1", "activity change, positive = activation": 4.55}, {"compound": "CCCN1CN(c2ccccc2)C(=S)N(c2ccccc2)C1", "activity change, positive = activation": 12.2}, {"compound": "COc1cc(CCC(C)NCc2ccccc2)ccc1O", "note": "(configuration not stated)", "activity change, positive = activation": 6.99}, {"compound": "Cc1ccc(C(C)C)c(OCCN2CCc3ccccc3C2)c1", "Potency": "32.8 µM (active)"}, {"compound": "Cc1ccc(OC(=O)c2cc(C)nn2C(C)(C)C)cc1", "activity change, positive = activation": 12.9}, {"compound": "Clc1cccc(CN2CCC(Cc3ccccc3)CC2)c1", "Potency": "13 µM (active)"}, {"compound": "CCCN1C2CCCC1CC(NC(=S)Nc1cccc(C)c1C)C2", "note": "(configuration not stated)", "activity change, positive = activation": 10.4}, {"compound": "O=C(COc1ccccc1Cl)NCCCNC(=O)c1cnccn1", "activity change, positive = activation": -0.803}, {"compound": "CCC(=O)NC1=C(Cl)C(=O)C(NC(=O)CC)=C(Cl)C1=O", "activity change, positive = activation": 5.21}, {"compound": "N#Cc1c(-c2ccccc2)cc(-c2ccccc2)[nH]c1=O", "activity change, positive = activation": -11.2}, {"compound": "O=C(O)CCC(=O)NN1C(=O)c2ccccc2NC1c1ccco1", "note": "(configuration not stated)", "activity change, positive = activation": 11.2}, {"compound": "CC(C)NC(=O)c1ccc(COc2ccc(C(C)(C)C)cc2)o1", "activity change, positive = activation": 15.3}, {"compound": "CCC(C)Nc1nc(N)c([N+](=O)[O-])c(NCCO)n1", "note": "(configuration not stated)", "activity change, positive = activation": -4.55}, {"compound": "Cc1ccc(C2(C)NC(=O)N(CC(=O)Nc3ccccc3N3CCCC3)C2=O)cc1", "note": "(configuration not stated)", "activity change, positive = activation": -9.72}, {"compound": "CC1=C/C(=C\\C=C(C#N)C#N)N(C)c2ccccc21", "activity change, positive = activation": 6.25}, {"compound": "Cc1nn(C)c(Cl)c1CN1CCN(C2CCCC2)C(CCO)C1", "note": "(configuration not stated)", "activity change, positive = activation": 4.2}, {"compound": "C=Cc1c(C)c2cc3[nH]c(cc4nc(cc5nc(cc1[nH]2)C(C)=C5CCC(=O)O)C(CCC(=O)O)=C4C)c(C)c3C=C", "activity change, positive = activation": 21.5}, {"compound": "Cc1cc(C)n2nc(C(=O)OCCOc3ccc(F)cc3)nc2n1", "Potency": "58.2 µM (active)"}, {"compound": "N#Cc1c2c(c(-n3cnc4ccccc43)n3c1nc1ccccc13)CCC2", "activity change, positive = activation": -17.4}, {"compound": "COc1ccc(C(=O)N2CCCC2(C#N)c2ccccc2)cc1[N+](=O)[O-]", "note": "(configuration not stated)", "activity change, positive = activation": 19.4}, {"compound": "COc1cccc(C(=O)NOCc2ccc(C)cc2)c1OC", "activity change, positive = activation": -1.2}, {"compound": "CCNC(=S)N(CCc1c(C)[nH]c2ccccc12)Cc1cccnc1", "activity change, positive = activation": -30.6}, {"compound": "CCOC(=O)C1CCN(C(=O)c2cc3cc(Cl)ccc3[nH]2)CC1", "activity change, positive = activation": 2.08}, {"compound": "Cc1cc2c(c(=O)o1)C(CCC1CCCCC1)C(C#N)=C(N)O2", "note": "(configuration not stated)", "activity change, positive = activation": 19.3}, {"compound": "COc1ccc(C(=O)CSc2nc3ncccc3[nH]2)cc1OC", "activity change, positive = activation": 1.61}, {"compound": "CNC(=O)/C=C/c1cc(C(=O)c2ccc(Cl)cc2Cl)cn1C", "activity change, positive = activation": -18.1}, {"compound": "CCC12CN(C(=O)c3ccc([N+](=O)[O-])cc3)CC(CC)(CN(C(=O)c3ccc([N+](=O)[O-])cc3)C1)C2=O", "activity change, positive = activation": 16.7}, {"compound": "OC(CN1CCCCC1)Cn1c2ccc(Cl)cc2c2cc(Cl)ccc21", "note": "(configuration not stated)", "activity change, positive = activation": -5.56}, {"compound": "Cc1ccc(C)c(-n2c(SCC(=O)NC(C(=O)O)C(C)C)nnc2-c2cccc(Cl)c2)c1", "note": "(configuration not stated)", "Potency": "36.8 µM (active)"}, {"compound": "CC1=NOC2(C1)N(C)c1ccccc1C2(C)C", "note": "(configuration not stated)", "activity change, positive = activation": 2.08}, {"compound": "Cc1oc2c(c(C)cc3oc(=O)c(CC(=O)NCC(=O)NCC(=O)O)c(C)c32)c1C", "Potency": "32.8 µM (active)"}, {"compound": "CC(CCc1ccccc1)NC(=O)COC(=O)c1ccc(F)cc1", "note": "(configuration not stated)", "activity change, positive = activation": 0}]}]}
